Measurements: the supplement of paper PMC9433436
± gives the standard deviation of the averaged measurements. In all, about 4,100 sequences were measured (“relative kcat/Km (krel) vs genomic leader AAAGAU”: median about 1.7, highest 2% from about 6.5 on). What follows is part of a selection rich in the highest values, with near analogues and random picks from the rest.

Target: T1, E. coli RNase P holoenzyme (M1 P RNA + rnpA protein) (UniProt P0A7Y8)
T1 sequence: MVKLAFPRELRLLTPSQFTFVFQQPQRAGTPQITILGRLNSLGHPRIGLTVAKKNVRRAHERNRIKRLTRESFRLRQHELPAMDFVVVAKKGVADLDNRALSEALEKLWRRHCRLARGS
Experiment: relative kcat/Km (krel) vs genomic leader AAAGAU (relative (reference leader = 1)); higher = faster RNase P cleavage
Experimental: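 HTS-Kin: a pool of ptRNA-Met (21C construct) with all 4096 combinations of 5' leader nucleotides N(-6) to N(-1) was processed in vitro by E. coli RNase P (P RNA + rnpA/C5 protein) under multiple-turnover conditions at 37 C, pH 8, 17.5 mM MgCl2. Residual substrate was Illumina-sequenced at several fractions reacted, and relative kcat/Km (krel) was computed by internal competition kinetics, calibrated to the genomic leader (AAAGAU = 1). The listed hexamer is the varied N(-6)..N(-1) leader (DNA letters), and it sits between a fixed 5' stem-loop flank (GCAUGCACGAAAGUGCGUGCUAUGAA) and the mature tRNA-Met starting GGCUACGUAGCUCAGUUGG. Two technical replicates are averaged.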

[1] = fraction of substrate reacted: ~26-29% (28.66% repeat 1, 26.4% repeat 2)
[2] = fraction of substrate reacted: ~9-10% (9.79% repeat 1, 9.1% repeat 2)
[3] = fraction of substrate reacted: ~13-16% (15.68% repeat 1, 13.17% repeat 2)

Sequence | relative kcat/Km [1] | relative kcat/Km [2] | relative kcat/Km [3]
TGACAC | 5.94 ± 2.2 | 3.63 ± 1.5 | 4.21 ± 0.43
GCTAGA | 2.45 ± 0.62 | 1.329 ± 0.007 | 1.71 ± 0.21
GCCTAC | 6.1 ± 2.4 | 3.67 ± 1.2 | 4.5 ± 0.39
CGATAT | 6.68 ± 3 | 3.51 ± 0.4 | 5.17 ± 2.6
TATTGG | 1.46 ± 0.98 | 0.568 ± 0.24 | 
CTCGCG | 3.19 ± 1 | 2.22 ± 1.4 | 1.19 ± 1.2
ATTCTA | 2.44 ± 0.73 | 2.57 ± 2.1 | 2.17 ± 0.23
TATACA | 3.02 ± 1.8 | 1.36 ± 0.29 | 2.13 ± 0.035
CCTCCT | 1.29 ± 0.79 | 2.08 ± 1.7 | 1.23 ± 0.17
ATTTAG | 3.82 ± 0.68 |  | 2.526 ± 0.01
TGCATT | 2.68 ± 1.7 | 0.949 ± 0.79 | 1.93 ± 1.2
TAATCT | 4.22 ± 1.6 | 1.87 ± 1.1 | 3.08 ± 0.23
CCAACC | 1.3 ± 0.39 |  | 1.11 ± 0.49
GTCTGA | 6.97 ± 2.6 | 3.86 ± 1.8 | 4.82 ± 1.2
TTTTAA | 6.68 ± 2.5 | 4.32 ± 1.7 | 4.88 ± 0.61
ACGCTA | 1.74 ± 0.51 | 1.05 ± 0.29 | 0.572 ± 0.17
TGTTGA | 5.59 ± 2.1 | 2.15 ± 0.44 | 3.32 ± 1.3
TACTAA | 8.92 ± 3.4 | 5.23 ± 2.7 | 6.48 ± 0.54
GCCGAC | 5.36 ± 2.2 | 2.64 ± 1.3 | 3.49 ± 0.69
GGCGCG | 1.37 ± 0.14 |  | 0.4496 ± 0.0012
ATCAGT | 2.19 ± 2.2 |  | 1.79 ± 1.8
TCCCAA | 6.94 ± 2.3 | 4.73 ± 3.1 | 4.63 ± 0.2
TGTTCC | 3.89 ± 1.1 | 2.41 ± 1.7 | 3.08 ± 0.79
CAGATT | 2.79 ± 0.81 | 1.72 ± 0.68 | 2 ± 0.1
TGTTAC | 8.19 ± 3.8 | 3.59 ± 1.3 | 5.21 ± 1.2

Sequence | relative kcat/Km [1] | relative kcat/Km [2] | relative kcat/Km [3]
CTCTCG | 3.31 ± 0.37 | 1.91 ± 1.5 | 1.68 ± 0.37
GCATGA | 2.21 ± 0.69 | 1.91 ± 0.28 | 1.07 ± 0.63
GGTAGA | 3.13 ± 1.6 | 2.41 ± 0.65 | 2.19 ± 0.26
GGAAGA | 3.83 ± 0.61 | 2.26 ± 0.31 | 2.24 ± 0.41
CTCCAG | 4.6 ± 1.3 | 2.81 ± 1.9 | 2.34 ± 0.026
AAGTAC | 4.86 ± 1.7 | 3.18 ± 1.6 | 3.53 ± 0.57
TTAGAT | 2.8 ± 1.2 | 1.88 ± 0.57 | 2.14 ± 0.17
TCCTGT | 2.18 ± 1.6 |  | 
TTTTTT | 4.9 ± 1.7 | 3.31 ± 1.9 | 3.41 ± 0.27
AAATCT | 2.8 ± 0.68 | 1.86 ± 0.61 | 2.09 ± 0.095
TTGTTC | 3.27 ± 1.5 | 1.96 ± 0.092 | 2.08 ± 0.17
CCCTTC | 4.51 ± 1.3 | 3.11 ± 1.4 | 3.36 ± 0.74
AACTGG | 0.249 ± 0.046 |  | 
AATGAA | 2.72 ± 0.88 | 2.18 ± 1.1 | 2.14 ± 0.073
ACACCT | 2.53 ± 1.6 | 2.6 ± 1.3 | 1.66 ± 0.33
GTATAC | 6.65 ± 2.7 | 3.66 ± 2.2 | 4.72 ± 0.97
CTCAGA | 8.03 ± 2.7 | 4.71 ± 1.4 | 5.99 ± 1
ACACGG |  |  | 0.487 ± 0.4
TATTAC | 7.86 ± 3.4 | 3.92 ± 1.1 | 5.68 ± 0.93
TACAAC | 7.11 ± 3 | 3.75 ± 1.9 | 5.24 ± 0.76
CGCTGG |  | 0.49 ± 0.25 | 
CTATGT |  | 0.766 ± 0.47 | 1.38 ± 0.98
TAAACA | 1.75 ± 0.52 | 1.85 ± 0.81 | 1.35 ± 0.24
CTGTTA | 2.19 ± 0.06 | 2.76 ± 1.4 | 1.44 ± 1.1
GGGGCC | 0.579 ± 0.14 | 0.798 ± 0.048 | 0.576 ± 0.47

Sequence | relative kcat/Km [1] | relative kcat/Km [2] | relative kcat/Km [3]
GTACAG | 1.99 ± 0.4 |  | 
AGCACC | 3.05 ± 1.8 | 2.38 ± 0.45 | 2.12 ± 1.5
AGTCTT | 5 ± 2.2 | 3.48 ± 0.67 | 3.72 ± 0.46
GAAGGT | 1.31 ± 0.065 |  | 
ACATCG | 1.61 ± 0.095 | 1.31 ± 1.1 | 
CTATAG | 3.4 ± 0.44 | 2.47 ± 1.2 | 1.823 ± 0.012
GGGACA | 1.2 ± 0.15 | 1.4 ± 1.2 | 0.801 ± 0.45
CTCAAA | 8.02 ± 3.1 | 4.31 ± 1.6 | 4.92 ± 1.4
GTGCCC | 1.13 ± 0.088 | 1.01 ± 0.23 | 0.583 ± 0.44
ACATTT | 4.45 ± 1.8 | 2.32 ± 1.2 | 2.97 ± 0.19
CCACAC | 3.97 ± 1.5 | 1.98 ± 0.78 | 2.63 ± 0.9
ACCATT | 4.27 ± 1.3 | 2.5 ± 1.4 | 2.84 ± 0.28
GACGAG | 3.3 ± 0.29 |  | 1.49 ± 0.19
GTCCAG | 5.48 ± 2 | 2.58 ± 1 | 2.9 ± 0.5
AGTTCA | 4.24 ± 1.9 | 2.22 ± 0.21 | 2.82 ± 0.86
ATGTCA | 2.71 ± 1 | 1.69 ± 0.74 | 1.97 ± 0.16
GGCCAC | 2.65 ± 0.59 | 0.682 ± 0.091 | 1.39 ± 0.35
CAGTAC | 6.37 ± 2.2 | 3.68 ± 1.6 | 4.92 ± 0.95
GTCGTC | 4.02 ± 1.6 | 3.09 ± 1.7 | 2.79 ± 0.12
TGGAAA | 1.61 ± 0.29 | 1.63 ± 1.1 | 0.838 ± 0.78
TCACAT | 6.08 ± 2.7 | 3.6 ± 1.2 | 4.18 ± 0.55
TCCTCG | 3.64 ± 0.61 | 2.35 ± 1.9 | 2.52 ± 0.14
GTCTCT | 7.16 ± 1.8 | 4.15 ± 1.8 | 5.51 ± 0.37
ACATAT | 6.5 ± 3.1 | 2.86 ± 0.79 | 4.26 ± 0.58
GCCTAG | 3.67 ± 1.2 | 2.58 ± 1.6 | 1.57 ± 0.49

Sequence | relative kcat/Km [1] | relative kcat/Km [2] | relative kcat/Km [3]
AATGTT | 1.29 ± 0.62 | 0.792 ± 0.16 | 0.821 ± 0.55
GGGCTT | 0.481 ± 0.22 |  | 
AGTGTG | 0.473 ± 0.33 |  | 
TTCGAG | 4.8 ± 1 |  | 1.96 ± 0.07
TCATAA | 5.77 ± 2.2 | 3.15 ± 1.2 | 4.17 ± 0.67
TTGCGG | 1.14 ± 0.22 | 0.933 ± 0.76 | 0.256 ± 0.11
GTCCAC | 8.78 ± 3.9 | 5.04 ± 1.9 | 6.06 ± 1.1
GTCTTT | 8.44 ± 3.8 | 4.65 ± 1.2 | 5.87 ± 1.4
TACTTC | 6.85 ± 2.9 | 4.11 ± 1.8 | 4.99 ± 1.3
ACCCGA | 5.44 ± 1.5 | 3.55 ± 0.39 | 4.06 ± 0.66
CTCAGC | 7.11 ± 2.5 | 4.51 ± 1.9 | 5.37 ± 1.6
TACGCA | 6.64 ± 3.4 | 2.71 ± 1.7 | 4.27 ± 0.58
CTTAGA | 4.79 ± 1.7 | 3.03 ± 0.85 | 3.18 ± 0.44
ATCCAC | 6.76 ± 2.2 | 4.03 ± 1.7 | 4.47 ± 0.19
CCTAAA | 3.14 ± 0.82 | 2.53 ± 1.5 | 2.31 ± 0.051
CACAAT | 6.78 ± 2.9 | 3.85 ± 1.2 | 4.61 ± 0.51
TAATGG |  | 0.461 ± 0.18 | 
CCTACG | 1.4 ± 0.03 |  | 
AATTTT | 3.35 ± 1 | 2.36 ± 0.95 | 2.45 ± 0.43
ACATCT | 4.12 ± 1.9 | 2.62 ± 1.1 | 3.25 ± 0.78
CACAAC | 6.36 ± 2.1 | 3.95 ± 1.3 | 4.05 ± 0.63
TTCACG | 4.56 ± 1.4 | 2.05 ± 1.9 | 2.41 ± 0.2
GTTGTT | 1.07 ± 0.92 | 0.832 ± 0.53 | 0.86 ± 0.24
CTGCCT | 1.91 ± 0.022 | 2.67 ± 0.64 | 1.47 ± 0.29
